# From PubChem BioAssay
# Activity calls are given as the source filed them.
# Key:
# [1] = system: Plasmodium falciparum Sir2 (PF13_0152, Sir2A); experiment: Plasmodium falciparum Sir2A binding compounds – biochemical, small-molecule microarray, 635 nm fluorescence, primary screen (AID 1098); settings: fluorescence 635 nm, higher = more signal;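 also: score merges spot fluorescence intensity with its signal-to-noise ratio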
# [2] = probe aDKK1 binding to arrayed compounds – biochemical, biotinylated probe, 635/667 nm fluorescence, primary screen (AID 1099); settings: small-molecule microarray, higher = more signal;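 also: score merges 667nm spot fluorescence with signal to noise across triplicate slides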
# [3] = probe aCHRDL2 binding to arrayed compounds – biochemical, biotinylated probe, 635/667 nm fluorescence, primary screen (AID 1100); settings: small-molecule microarray, higher = more signal
# [4] = change in splice reporter luminescence, either direction, cell-based, HEK293, spliceosome inhibition project, primary screen (AID 1101); settings: HEK293 splicing luciferase reporter, 24 h, higher = more signal, called active from +8 up or from −8 down;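 also: HEK293 cells carrying a splicing-competent luciferase reporter gene; test concentration not given here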
# [5] = molecular target: Fibroblast growth factor 10 (Homo sapiens) (UniProt O15520); experiment: compounds binding fibroblast growth factor 10 – biochemical, small-molecule microarray, 635 nm fluorescence, primary screen (AID 1102); settings: FGF10 binding, fluorescence 635 nm, higher = more signal
# [6] = system: glycogen synthase kinase-3 (GSK3A per assay name; protocol says GSK3B); experiment: compounds binding glycogen synthase kinase-3 – biochemical, small-molecule microarray, 635 nm fluorescence, GSK3A, primary screen (AID 1103); settings: fluorescence 635 nm, higher = more signal; also: the record names both GSK3A and GSK3B
# [7] = molecular target: Epidermal growth factor receptor (Homo sapiens) (UniProt P00533); experiment: compounds binding epidermal growth factor receptor – biochemical, small-molecule microarray, 635 nm fluorescence, primary screen (AID 1104); settings: EGFR binding, higher = more signal;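 also: score merges 667 nm emission intensity with spot signal to noise over triplicate slides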
# [8] = molecular target: Follistatin-related protein 3 (Homo sapiens) (UniProt O95633); experiment: compounds binding follistatin-related protein 3 – biochemical, small-molecule microarray, 635 nm fluorescence, primary screen (AID 1105); settings: FSTL3 binding, higher = more signal;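 also: score merges emission near 667 nm and signal to noise per printed spot across three slides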
# [9] = molecular target: Dickkopf-related protein 1 (Homo sapiens) (UniProt O94907); experiment: small molecules binding DKK1 protein – biochemical, small-molecule microarray, 635 nm fluorescence scan, primary screen (AID 1106); settings: higher = more signal;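 also: score merges emission near 667 nm with signal to noise over three replicate slides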
# [10] = system: Inhibin beta A chain (activin A); experiment: small molecules binding activin A – biochemical, small-molecule microarray, 635 nm fluorescence scan, primary screen (AID 1107); settings: INHBA, higher = more signal;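 also: mouse activin A protein probed at 4.33 µg/mL on printed slides; score merges bound-protein fluorescence near 667 nm with spot signal-to-noise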
# [11] = system: Human papillomavirus type 1a protein E7 (residues 44-93); experiment: small molecules binding HPV E7 44-93 – biochemical, small-molecule microarray, residues 44-93, 635 nm fluorescence, primary screen (AID 1108); settings: fluorescence 635 nm, higher = more signal;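 also: E7 fragment applied at 1 µg/mL in TBST for 1 h at 4 C; score combines spot fluorescence with its signal to noise ratio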
# [12] = hepatitis C replication reporter changes, two-sided – Huh7 cells, luciferase reporter, HCV replication inhibitor project, primary screen (AID 1109); settings: Huh7 HCV replicon luciferase reporter, 48 h; higher = more signal;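 also: huh7 hepatoma cells harbouring a luciferase neomycin HCV replicon reporter; luciferase luminescence as measure of HCV replicon replication; test concentration not given here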
# [13] = molecular target: Left-right determination factor 2 (Homo sapiens) (UniProt O00292); experiment: small molecules binding LEFTY2 protein – biochemical, small-molecule microarray, 635 nm fluorescence scan, primary screen (AID 1110); settings: higher = more signal
# [14] = molecular target: Calmodulin-1 (Homo sapiens) (UniProt P0DP23); experiment: small molecules binding calmodulin-1 with EGTA – biochemical, small-molecule microarray, Cy5-labelled CALM1, profiling panel (AID 1111); settings: Cy5-CALM1 binding fluorescence, higher = more signal;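 also: labelled calmodulin applied in Tris saline Tween buffer holding calcium plus EGTA and DTT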
# [15] = molecular target: Calmodulin-1 (Homo sapiens) (UniProt P0DP23); experiment: small molecules binding Ca-loaded calmodulin-1 – biochemical, small-molecule microarray, Cy5-labelled CALM1, plus calcium, artefact control for SMM control-protein annotation, profiling panel (AID 1112); settings: Cy5-CALM1 binding fluorescence, higher = more signal;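 also: score merges spot fluorescence with signal to noise from triplicate slides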
# [16] = probe aWnt5a binding to arrayed compounds – biochemical, biotinylated probe, 635/667 nm fluorescence, primary screen (AID 1113); settings: small-molecule microarray, higher = more signal;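 also: score merges 667 nm fluorescence intensity with signal-to-noise per printed feature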
# [17] = probe aShh binding to arrayed compounds – biochemical, biotinylated probe, 635/667 nm fluorescence, primary screen (AID 1114); settings: small-molecule microarray, higher = more signal;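 also: probe is biotin-labelled aShh protein from a stem cell growth factor screen; measures binding of labelled protein to compounds printed on the slide; score merges feature fluorescence at 667 nm with signal-to-noise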
# [18] = probe aNog binding to arrayed compounds – biochemical, biotinylated probe, 635/667 nm fluorescence, primary screen (AID 1115); settings: small-molecule microarray, higher = more signal;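 also: probe is biotinylated aNog protein used at 0.15 µg/mL for 1 h at 4 C; z-score combines 667 nm fluorescence of each spot with its signal to noise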
# [19] = molecular target: Torsin-1A-interacting protein 1 (Homo sapiens) (UniProt Q5JTV8); experiment: compound microarray binding of lysate hLAP1 – cell lysate, small-molecule microarray, COS7 lysate, 635/667 nm fluorescence, primary screen (AID 1116); settings: 635 nm fluorescence, higher = more signal
# [20] = molecular target: Alpha-bungarotoxin (Bungarus multicinctus) (UniProt P60615); experiment: compounds binding labelled alpha-BTX control protein – biochemical, small-molecule microarray, Alexa647 label, 635/667 nm fluorescence, artefact control for SMM control protein annotation, profiling panel (AID 1117); settings: alpha-BTX-A647 binding fluorescence, higher = more signal
# Chain of Alpha-bungarotoxin (Bungarus multicinctus) (P60615 whole entry, looked up): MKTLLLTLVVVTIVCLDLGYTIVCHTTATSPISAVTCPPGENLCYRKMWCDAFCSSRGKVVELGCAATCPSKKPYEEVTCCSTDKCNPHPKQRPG
# Chain of Torsin-1A-interacting protein 1 (Homo sapiens) (Q5JTV8 whole entry, looked up): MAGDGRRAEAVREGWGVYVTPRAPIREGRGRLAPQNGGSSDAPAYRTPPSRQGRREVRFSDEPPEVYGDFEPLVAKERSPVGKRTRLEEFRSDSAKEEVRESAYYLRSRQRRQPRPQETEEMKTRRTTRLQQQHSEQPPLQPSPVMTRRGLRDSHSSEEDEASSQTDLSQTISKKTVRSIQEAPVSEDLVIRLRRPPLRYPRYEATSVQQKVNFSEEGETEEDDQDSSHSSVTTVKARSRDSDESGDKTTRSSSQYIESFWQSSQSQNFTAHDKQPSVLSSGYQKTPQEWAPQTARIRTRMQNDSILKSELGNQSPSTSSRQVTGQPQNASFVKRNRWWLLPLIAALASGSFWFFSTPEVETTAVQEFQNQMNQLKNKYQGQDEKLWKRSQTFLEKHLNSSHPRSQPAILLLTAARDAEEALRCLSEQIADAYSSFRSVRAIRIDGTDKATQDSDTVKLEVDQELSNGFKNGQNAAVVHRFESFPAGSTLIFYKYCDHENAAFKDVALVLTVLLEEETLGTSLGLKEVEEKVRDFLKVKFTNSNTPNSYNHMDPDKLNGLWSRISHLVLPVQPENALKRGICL
# Chain of Left-right determination factor 2 (Homo sapiens) (O00292 whole entry, looked up): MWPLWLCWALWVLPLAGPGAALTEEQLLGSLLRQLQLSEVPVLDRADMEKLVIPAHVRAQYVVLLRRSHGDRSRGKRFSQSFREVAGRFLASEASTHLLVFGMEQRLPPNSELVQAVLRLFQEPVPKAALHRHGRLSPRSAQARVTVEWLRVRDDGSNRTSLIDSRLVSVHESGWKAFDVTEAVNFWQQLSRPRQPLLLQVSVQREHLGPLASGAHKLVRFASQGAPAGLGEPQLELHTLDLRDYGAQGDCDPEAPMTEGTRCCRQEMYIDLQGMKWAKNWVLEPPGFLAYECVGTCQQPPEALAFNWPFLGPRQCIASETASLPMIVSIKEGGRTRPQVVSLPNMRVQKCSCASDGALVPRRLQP
# Chain of Fibroblast growth factor 10 (Homo sapiens) (O15520 whole entry, looked up): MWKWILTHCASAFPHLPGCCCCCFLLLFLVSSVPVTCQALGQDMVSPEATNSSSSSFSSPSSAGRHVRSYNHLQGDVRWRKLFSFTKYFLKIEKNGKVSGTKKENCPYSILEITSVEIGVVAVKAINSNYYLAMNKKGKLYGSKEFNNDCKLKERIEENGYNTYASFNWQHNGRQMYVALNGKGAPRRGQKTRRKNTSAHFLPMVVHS
# Chain of Follistatin-related protein 3 (Homo sapiens) (O95633 whole entry, looked up): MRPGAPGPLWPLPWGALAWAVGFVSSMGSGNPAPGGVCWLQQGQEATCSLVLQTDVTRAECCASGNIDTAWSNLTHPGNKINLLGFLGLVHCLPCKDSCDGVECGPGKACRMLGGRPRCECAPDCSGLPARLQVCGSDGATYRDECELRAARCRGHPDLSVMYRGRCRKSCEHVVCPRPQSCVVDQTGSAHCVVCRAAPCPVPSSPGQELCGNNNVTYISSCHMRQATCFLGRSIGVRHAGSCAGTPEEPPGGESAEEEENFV
# Chain of Dickkopf-related protein 1 (Homo sapiens) (O94907 whole entry, looked up): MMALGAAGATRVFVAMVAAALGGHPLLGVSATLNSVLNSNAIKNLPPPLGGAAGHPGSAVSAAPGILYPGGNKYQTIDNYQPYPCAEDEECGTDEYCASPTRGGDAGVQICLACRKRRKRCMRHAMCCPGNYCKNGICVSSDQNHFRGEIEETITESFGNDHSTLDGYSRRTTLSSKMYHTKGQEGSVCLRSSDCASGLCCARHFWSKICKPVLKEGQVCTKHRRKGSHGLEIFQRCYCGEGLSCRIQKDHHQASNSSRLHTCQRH
# Chain of Epidermal growth factor receptor (Homo sapiens) (P00533 whole entry, looked up): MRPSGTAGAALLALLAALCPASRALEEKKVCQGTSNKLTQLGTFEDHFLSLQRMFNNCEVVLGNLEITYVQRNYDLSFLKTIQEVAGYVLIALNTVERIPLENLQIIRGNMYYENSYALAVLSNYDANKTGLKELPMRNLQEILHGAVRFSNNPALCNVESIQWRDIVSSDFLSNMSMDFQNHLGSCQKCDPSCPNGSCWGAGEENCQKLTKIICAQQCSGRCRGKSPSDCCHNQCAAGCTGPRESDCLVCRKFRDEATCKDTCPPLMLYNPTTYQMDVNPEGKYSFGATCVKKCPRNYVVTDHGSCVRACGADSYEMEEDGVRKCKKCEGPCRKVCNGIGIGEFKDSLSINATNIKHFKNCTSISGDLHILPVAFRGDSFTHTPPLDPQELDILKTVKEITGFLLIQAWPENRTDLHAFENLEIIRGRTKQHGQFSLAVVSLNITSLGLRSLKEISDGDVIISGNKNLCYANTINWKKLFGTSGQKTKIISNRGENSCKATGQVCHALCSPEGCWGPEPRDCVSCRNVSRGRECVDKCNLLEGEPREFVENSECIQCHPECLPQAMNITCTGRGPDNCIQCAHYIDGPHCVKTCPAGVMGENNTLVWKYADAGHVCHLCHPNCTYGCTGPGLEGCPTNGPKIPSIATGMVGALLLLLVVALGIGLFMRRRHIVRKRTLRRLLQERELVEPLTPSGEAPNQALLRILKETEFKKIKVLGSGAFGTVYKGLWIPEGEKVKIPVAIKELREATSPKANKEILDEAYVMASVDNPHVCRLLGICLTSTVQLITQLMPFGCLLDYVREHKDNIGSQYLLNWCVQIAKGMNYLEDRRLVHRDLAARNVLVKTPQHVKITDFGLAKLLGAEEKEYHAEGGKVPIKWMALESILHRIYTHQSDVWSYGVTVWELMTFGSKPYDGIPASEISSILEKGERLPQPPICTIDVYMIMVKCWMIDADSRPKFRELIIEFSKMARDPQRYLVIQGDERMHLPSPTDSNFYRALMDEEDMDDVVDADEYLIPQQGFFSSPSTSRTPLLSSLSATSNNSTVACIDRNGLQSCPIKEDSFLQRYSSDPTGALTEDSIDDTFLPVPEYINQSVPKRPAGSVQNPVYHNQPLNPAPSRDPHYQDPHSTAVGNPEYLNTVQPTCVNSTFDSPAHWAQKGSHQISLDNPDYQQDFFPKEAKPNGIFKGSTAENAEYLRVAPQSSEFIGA
Compound,composite z-score [1],composite z-score [2],composite z-score [3],z-score [4],composite z-score [5],composite z-score [6],composite z-score [7],composite z-score [8],composite z-score [9],composite z-score [10],composite z-score [11],z-score [12],composite z-score [13],composite z-score [14],composite z-score [15],composite z-score [16],composite z-score [17],composite z-score [18],composite z-score [19],composite z-score [20]
CC(C)=CCCC(C)=CCON=C1C[C@@H](O)[C@@H](O)[C@@H]2[C@@H]3C(=O)N(Cc4ccccc4)C(=O)[C@@H]3CC[C@H]12,0.639,-0.21,-0.659,-1.83 (inactive),0.932,1.12,0.611,1.14,-0.523,1.11,0.759,-2.74,0.985,0.0703,-0.985,-0.164,-0.2,-0.0223,0.577,0.121
CCN1C(=O)[C@H]2[C@H]3[C@H](O)[C@H](O)CC(=O)[C@H]3CC[C@H]2C1=O,0.519,-0.106,-0.721,0.691 (inactive),0.406,0.713,0.371,0.396,0.776,-0.249,0.566,-0.693,0.872,-0.123,-0.448,-0.0472,0.0278,-0.158,0.161,0.113
CO[C@H]1COC(=O)[C@@H](Cc2ccccc2)NC(=O)[C@@H](C)COC(=O)CCC[C@@H]1C,-0.0517,-0.242,-0.539,-0.498 (inactive),0.517,-0.431,0.304,0.379,0.601,0.296,-0.573,-2.38,0.455,-0.273,-0.679,-0.0478,0.0278,-0.412,0.29,0.273
CCOC(=O)NN=C1C[C@@H](O)[C@@H](O)[C@@H]2[C@@H]3C(=O)N(c4ccc(F)cc4F)C(=O)[C@@H]3CC[C@@H]12,0.468,-0.132,-0.364,0.428 (inactive),0.478,0.364,0.527,0.659,0.462,0.18,0.687,0.0324,0.292,-0.167,-0.205,-0.0087,-0.108,-0.213,0.196,-0.234
CC(=O)OC[C@H]1O[C@H](C#Cc2ccccc2)C=C[C@@H]1OC(C)=O,1.27,-0.0406,-0.219,-1.92 (inactive),0.338,0.163,0.0278,0.59,0.57,0.58,-0.234,-2.92,0.711,-0.376,-0.449,-0.119,-0.124,0.115,0.288,-0.686
C[C@H]1COC(=O)[C@@H]2CCCN2C(=O)[C@@H](C)COC(=O)[C@H](Cc2ccccc2)NC1=O,0.878,-0.275,-0.647,0.282 (inactive),0.338,0.727,0.911,0.511,0.374,-0.372,0.851,-1.34,0.474,-0.099,-0.447,-0.124,-0.206,-0.3,0.308,0.158
O=C(C=Cc1ccc2c(c1)OCO2)c1ccc(F)cc1,0.818,-0.136,-0.459,-0.603 (inactive),0.498,-0.296,0.549,0.801,1.52,0.239,-0.9,2.84,0.976,-0.481,-1.41,-0.0455,0.297,-0.126,0.569,0.444
CC1O[C@H]2C3=C(C(=O)[C@@H]4O[C@@H]4[C@H]3O)[C@@H]1C1[C@@H](C)OC=C3[C@H](O)C4O[C@@H]4C(=NOCc4ccccc4)[C@]312 (stereo not given in full),0.0395,-0.129,-0.326,-0.469 (inactive),0.0791,-0.14,0.191,-0.3,0.155,0.121,-0.768,-3.71,0.18,-0.472,-0.177,-0.0519,0.225,-0.347,-0.192,-0.725
CC(C)=CCCC(C)=CCON=C1C[C@@H](O)[C@@H](O)[C@@H]2[C@@H]3C(=O)N(c4ccc(F)cc4F)C(=O)[C@@H]3CC[C@@H]12,0.476,-0.324,-0.497,-0.118 (inactive),0.601,-0.0599,0.628,0.806,0.926,1.04,0.15,-1.08,0.821,-0.343,0.0144,-0.169,-0.0553,-0.374,1,0.703
COC(=O)C=CCCc1coc(C=CCNC(=O)OC)n1,0.844,0.161,-0.388,0.183 (inactive),0.789,0.643,0.867,1.07,1.16,1.3,0.565,-0.632,0.827,-0.316,-1.53,-0.0346,0.275,-0.255,0.192,-0.264
CCCNC(=O)OC[C@H]1O[C@H](CCON=C(C)CCC(=O)OC[C@H]2O[C@H](c3ccccc3)C=C[C@@H]2Oc2ccc(OC)cc2)C=C[C@@H]1Oc1ccc(OC)cc1,0.452,-0.183,-0.207,0.358 (inactive),-0.445,-1.49,-0.239,-0.31,0.0289,0.844,-0.996,-1.17,-0.126,-0.449,-0.678,-0.0685,-0.138,-0.0039,0.23,-0.183
CCC(=O)[C@@]1(O)C(=O)N2C(=C3C(=O)OCC[C@@H]31)N(Cc1ccccc1)C(C)=C(C(=O)OC)[C@H]2c1ccccc1,0.413,-0.302,-0.624,0.501 (inactive),0.241,0.554,0.43,0.429,0.873,-0.0748,0.403,0.0779,0.366,-0.368,-0.478,0.0108,-0.221,-0.369,0.478,-0.0321
C=CC[C@@H]1C=C[C@H](ON=C(C)CCC(=O)OC[C@H]2O[C@H](C#Cc3ccccc3)C=C[C@@H]2Oc2ccc(C)cc2)[C@@H](CO)O1,1.19,-0.0927,-0.515,-0.439 (inactive),1.16,1.01,0.298,1.04,0.606,-0.117,1.42,0.568,0.605,0.759,0.188,-0.0236,0.0639,-0.0463,0.728,0.742
CCOC(=O)[C@H](CC(C)C)NC(=O)CCC1CC(OC(=O)NCc2cccc3ccccc23)CC2(CCCC(COC(=O)NCCCN3CCCC3=O)O2)O1 (stereo not given in full),0.389,-0.171,-0.38,-0.406 (inactive),0.408,0.819,0.384,0.787,0.583,0.0612,1.15,-1.12,0.446,0.446,-0.385,-0.194,-0.206,-0.467,0.196,0.754
O=C1C2=CC[C@H]3C(=O)N(c4cccc(Oc5ccccc5)c4)C(=O)[C@H]3[C@H]2[C@H](O)[C@@H]2O[C@H]12,0.237,-0.372,-0.37,14.7 (active),0.635,0.393,0.299,0.666,0.655,-0.0639,0.792,-4.64,0.516,0.0194,-0.32,-0.157,-0.273,-0.224,0.257,0.281
CCOC(=O)[C@H](CC(C)C)NC(=O)CCC1CC(OC(=O)NCCc2ccc(F)cc2)CC2(CCCC(COC(=O)NCCC(C)C)O2)O1 (stereo not given in full),0.264,-0.149,-0.424,-0.695 (inactive),0.18,-0.0508,0.0889,0.27,0.324,0.175,0.48,0.314,0.344,0.586,-0.216,-0.0383,-0.0733,-0.108,-0.0671,1.21
COc1cccc([C@H]2Oc3ccc(OC)cc3C(=NOC[C@@H](O)[C@H]3O[C@@H]4OC(C)(C)O[C@@H]4[C@H]3O)[C@@H]2O)c1,0.0732,-0.389,-0.511,-0.106 (inactive),0.654,0.315,0.35,0.492,0.548,-0.326,0.0743,4.33,0.583,-0.284,-0.273,-0.139,-0.304,-0.409,0.64,-0.106
